Screening data from PubChem.
Rows were chosen to be rich in hits. Some 7.9% of all compounds tested hit in one or more screens of this group.
MARV entry inh = blocks Marburg virus binding to or entry into cells; Potency, µM (titrated, usually from 37.8 µM), without a hit: at the top dose activity change, negative = inhibition, usual class: inhibitors; 1.8% of 300,000 active; Marburg virus pseudotyped entry inhibition, cell reporter; calls by dose curve; tested in HEK293 cells; further: potency means the concentration at half of the fitted maximal effect
FMDV inh = antivirals against foot and mouth disease virus. Potency, µM (series often up to 57.9 µM), without a hit: at the highest dose activity change, negative = inhibition, actives largely listed as inhibitors. FMDV antiviral cell-based qHTS. AID 1159524. 1.2% of 410,000 active; calls by dose curve; tested in HEK293T cells; further: read-out not given here; potency means the concentration at half of the fitted maximal effect; nearly all actives have a fitted effect of over 45% in size
Lassa entry inh = blocks Lassa virus binding to or entry into cells. 1.2% of 300,000 active. Potency, µM (highest dose often 37.9 µM), inactives show at the top dose activity change, negative = inhibition, usual class: inhibitors. AID 540256. Lassa virus pseudotype entry inhibition, cell reporter; calls by dose curve; tested in HEK293 cells; further: potency means the concentration at half of the fitted maximal effect; nearly all actives have a fitted effect of over 50% in size
HCMV antiviral = human cytomegalovirus inhibition. 4.5% of 410,000 active. activity change, negative = inhibition, % at 57.5 µM. HFF cells, HCMV-luciferase reporter, 72 h; hits give low values. AID 1259415; in the data active means activity change below about -60%; inconclusive means no clear call, values can overlap the other calls; inactive means above about -39%
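Luciferase read-out from HCMV-luciferase-infected HFFs (MOI 1 PFU/cell) 72 h post infection at 37C; compounds added after 16 h cell attachment; activity normalized between buffer-only basal and Salinomycin (10uM) inhibitor controls.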
HCV inh = blocks hepatitis C virus | Huh7.5.1 HCVcc-Cre infection, luciferase reporter, 44 h | Potency, µM (doses to about 41.8 µM), for the others: at the top dose activity change, negative = inhibition, most hits filed as inhibitors | 3.4% of 340,000 active; active means well fitted inhibition curve with a large enough effect; inconclusive means small, poorly fitted or top-dose-only effect, or another doubt; inactive means no such curve, though single readings can be large or run the other way; further: potency means the concentration at half of the fitted maximal effect
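After 44 h co-culture of compound, cells and HCVcc-Cre (~0.5 moi), substrate is added for 15 min at room temperature and luciferase measured over 15 sec. Cells were seeded at 1,000/well and pre-cultured 4 h.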
* marks the source's active call; other numbers are inactive results; ? = inconclusive; . = no result shown; [ ] = another dose, or the depositor's remark. On the % scale 0 is the no-effect control and ±100 the full control effect.

SMILES	MARV entry inh	FMDV inh	Lassa entry inh	HCMV antiviral	HCV inh
CC(=O)c1ccc(-n2c(C)c(C(C)=O)c3cc(O)ccc32)cc1	7%[46.1 µM]	-23%	-7%[46.1 µM]	?	13%
Cc1ccc(Cl)cc1N1CCN(C(=O)C2CCN(S(=O)(=O)c3cccnc3)CC2)CC1	?	16µM*	?	-30	?
CC1(C(=O)Nc2ccc3[nH]ncc3c2)CCN1C(=O)CCc1ccccc1 (configuration not stated)	.	-23%	.	1	.
COc1ccc2c3c(n(C)c2c1)[C@@H](CO)N(S(C)(=O)=O)CC31CCN(C(=O)C2CCCC2)CC1	.	.	.	6	.
CC(=O)c1c(C)n(CCc2ccc(Cl)cc2)c2ccc(O)cc12	-8%	-14%	-5%	-38	9%
O=C(C1CCN(S(=O)(=O)c2cccnc2)CC1)N1CCN(c2ccc(Cl)cc2)CC1	4%	?	.	-90*	?
COc1cc(OC)cc(-n2nnnc2SCC(=O)N2CCCC2)c1	6%	.	-27%	-12	-12%
CC(C)CCn1c(N2CCC(C(N)=O)CC2)nc2c1c(=O)[nH]c(=O)n2C	-11%	-18%	14%	-94*	20%
CC1(C(=O)NS(=O)(=O)C2CC2)CCCN(C(=O)c2ccccc2)C1 (configuration not stated)	.	-12%	.	20	.
COc1cc(OC)c(NC(=O)C(CC(C)C)N2Cc3ccccc3C2=O)cc1Cl (configuration not stated)	.	8%	-14%[46.1 µM]	-65*	.
CCc1ccc(-c2nc(CS(=O)CC(=O)NCCc3ccc(C)cc3)c(C)o2)cc1 (configuration not stated)	.	2%	22%[46.1 µM]	-16	.
O=C(Nc1nccs1)C1CC=CCC1 (configuration not stated)	7%[46.1 µM]	12%	3%	-69*	8%
CN(C)C(=O)c1cccc(-c2cccc(-c3nc(C(=O)NCc4ccccc4)cc4c3[C@@H](CCO)N(S(=O)C(C)(C)C)C4)c2)c1 (some centres not stated)	.	-16%	.	-61*	.
CC(C)=C1SC(N2CCN(c3ccc(Cl)cc3)CC2)=NC1=O	?	-14%	-3%	-75*	5%
COc1cccc(N2CCN(c3ncnc4c3[nH]c3ccc(F)cc34)CC2C)c1 (configuration not stated)	?	2µM*	2.8µM*	-97*	1.6µM*
Cc1cccc(NC(=O)CSc2nnc(NC(=O)CN3CCCCC3)s2)c1	1%	.	-4%	-10	2%
CCOc1cc(C(=O)NCCc2csc(-c3ccc(C)cc3)n2)cc(OCC)c1OCC	.	-12%	-3%[46.1 µM]	1	.
C[C@]12CCCCCC3=CC(=O)C=C[C@@]31OC(=O)CC2	.	.	.	6	.
Cc1ccccc1NC(=O)c1ccc(F)c(S(=O)(=O)NCC2CCCO2)c1 (configuration not stated)	.	30%	.	28	-12%
O=C(Cc1coc2cc3c(cc12)CCC3)OCC(=O)N1CCCC1=O	?	14µM*	?	21	6%
Oc1ccc(N2CCN(c3ccnc4cc(Cl)ccc34)CC2)cc1	?	-12%	-17%[46.1 µM]	-66*	-25%
COc1ccc2c(c1)[nH]c1c(N3CCN(Cc4ccc5c(c4)OCO5)CC3)ncnc12	?	6.3µM*	?	-39	?
O=C(COC(=O)/C=C/c1ccco1)NCCN1C(=O)CSC1=O	.	-15%	.	-24	3%
COc1ccccc1OCCNC(=O)Cc1ccc(Cl)c(Cl)c1	?	7%	-24%	2	-14%
O=C(N/N=C/c1ccc(O)cc1O)c1ccc(CN2C(=O)c3cccc4cccc2c34)cc1	3.2µM*	-19%	5.2µM*	-101*	?
CC(=O)c1sc(N/N=C2\CC3CCC2(C)C3(C)C)nc1C (configuration not stated)	-4%[46.1 µM]	-18%	3%	-29	-6%
Nc1cc(S(=O)(=O)O)cc2ccc(S(=O)(=O)O)cc12	-4%[46.1 µM]	6%	0%[46.1 µM]	-18	1%
CN1CCC2(CC1)[C@H]1CN(C)CC=C1C(C#N)=C(N)C2(C#N)C#N	-9%	.	.	.	.
O=C(NCc1ccncc1)[C@@H]1CCCN1C(=O)[C@H]1CCCN1C(=O)c1c(F)cccc1F	.	-17%	.	-7	.
CNC(=S)N/N=C/c1ccc(N(C)C)cc1	-26%	52%	1%	15	10%
